In the library only some 7.3% were active in any assay of this set; here they are far more common.
Rab9 promoter act – activators of Rab9 promoter | Huh7 Rab9 promoter-luciferase reporter, luminescence, 24 h | Potency, µM (highest dose often 9.22 µM), without a hit: at the highest dose activation, negative = inhibition, usual class: activators | 2.8% of 320,000 active | AID 485297; also: % of control where 0% means no effect; nearly all actives have a fitted effect of over 60% in size
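Steps: seed 1500 Huh7 Rab9-luc cells per well, rest 2 h at 37 °C; add compound in DMSO; incubate 24 h; add luciferase reagent, 10 min ambient; read luminescence.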
ELG1 genotox – genotoxicity induction in ELG1-luciferase HEK293T cells. HEK293T ELG1-luciferase reporter, luminescence, 16 h. Potency, µM (top dose mostly 46 µM), for inactives: at the highest dose activity change, positive = activation, actives largely listed as activators. 1.3% of 330,000 active. AID 504466; also: % of control where 0% means no effect; nearly all actives have a fitted effect of over 60% in size
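Genotoxic stress is detected as increased luminescence from luciferase-tagged ELG1 in HEK293T cells, measured with ONE-Glo after a 16 hr treatment at 37 °C.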
NPC1 promoter act – activators of NPC1 promoter; Huh7 NPC1 promoter luciferase reporter, 24 h; Potency, µM (top dose mostly 9.22 µM), for the others: top-dose activation, usual class: activators; 2.4% of 320,000 active; also: % of control where 0% means no effect; nearly all actives have a fitted effect of over 60% in size
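Luminescence read-out of NPC1 promoter-driven luciferase in stably transfected Huh7 cells; compounds delivered in DMSO and left 24 h at 37C, 5% CO2, qHTS titration format.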
SMN2 splice up – enhancers of SMN2 splice variant expression. 2.8% of 210,000 active. Potency, µM (highest dose often 46.1 µM), inactives show at the highest dose activity change, positive = activation, usual class: activators. HEK293 SMN2-luciferase splicing reporter, luminescence, 30-36 h. AID 1458; also: % of control where 0% means no effect; nearly all actives have a fitted effect of over 55% in size
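HEK293 cells carry an SMN2 minigene-luciferase reporter in which exon 7 inclusion puts luciferase in frame. Cells were seeded at 2000 cells/well, attached for 10-12 hours, then exposed to compounds for 30-36 hours at 37C before ONE-Glo luminescence.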
KinaseGlo FLuc – Kinase-Glo luciferase inhibition (counter-screen). Q27757. Kinase-Glo luciferase, ATP luminescence, 8 min. Potency, µM (series often up to 38.3 µM), without a hit: at the highest dose activity change, negative = inhibition, usual class: inhibitors. 0.28% of 200,000 active; also: % is scaled to controls: 0 for no effect and ±100 for the full control effect; nearly all actives have a fitted effect of over 60% in size
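Compounds were added to a substrate mix at pH 7.2 (50 mM imidazole, 10 uM ATP, within the enzyme's linear range), followed by Kinase-Glo detection reagent; luminescence was measured after 8 minutes at ambient temperature.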
FLuc counter – inhibits or activates purified firefly luciferase, miR-21 counter-screen; 6.9% of 360,000 active; Potency, µM (series often up to 57.5 µM), for the others: at the highest dose activity change, negative = inhibition, usual class: inhibitors; P08659; purified FLuc, Km substrates, luminescence inhibition;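 also: plate controls were vehicle for no effect and reference inhibitor for full effect; nearly all actives have a fitted effect of over 55% in size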
Target sequence (P08659 whole entry, looked up): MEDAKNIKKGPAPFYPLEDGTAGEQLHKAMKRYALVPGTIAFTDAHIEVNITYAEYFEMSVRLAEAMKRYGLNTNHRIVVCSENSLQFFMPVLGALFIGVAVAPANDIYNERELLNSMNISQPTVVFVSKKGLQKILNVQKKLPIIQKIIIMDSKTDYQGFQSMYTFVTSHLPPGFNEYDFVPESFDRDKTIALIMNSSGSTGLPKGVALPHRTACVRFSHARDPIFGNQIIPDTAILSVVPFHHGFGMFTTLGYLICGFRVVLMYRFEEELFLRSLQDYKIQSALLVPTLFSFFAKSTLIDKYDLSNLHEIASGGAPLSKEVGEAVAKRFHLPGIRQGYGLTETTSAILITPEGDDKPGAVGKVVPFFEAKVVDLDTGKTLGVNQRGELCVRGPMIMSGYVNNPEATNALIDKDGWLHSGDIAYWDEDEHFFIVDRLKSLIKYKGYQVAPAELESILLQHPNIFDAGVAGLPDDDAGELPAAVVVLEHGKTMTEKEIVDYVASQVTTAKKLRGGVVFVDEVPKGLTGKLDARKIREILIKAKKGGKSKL
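Purified P. pyralis luciferase, 10 nM final, with Km-level 10 uM D-luciferin and 10 uM ATP in 50 mM Tris acetate pH 7.5, 10 mM Mg acetate, 0.01% Tween-20, 0.05% BSA; 6-point qHTS titration about 60 µM downward; luminescence read.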
* hit, by the source's call; ? = inconclusive; . = no result given; [ ] = dose if it differs, or a comment. Calls follow the shape of the dose curve; as a rule, active = well fitted curve in the direction sought with a large enough effect; inconclusive = small, poorly fitted or top-dose-only effect, or another doubt; inactive = no such curve, though single readings can be large; an effect the other way counts as inactive or inconclusive. Potency is read from the fitted curve at half-maximal effect.

SMILES	Rab9 promoter act	ELG1 genotox	NPC1 promoter act	SMN2 splice up	KinaseGlo FLuc	FLuc counter
COc1ccccc1/C=C/C(=O)c1ccc(NC(C)=O)cc1	-0.5%	-0.8%	7.9%	.	-1.7%	15.1µM*
COc1ccc(CCNC(=O)C2CCCN(c3nc4c(C)cc(C)cc4s3)C2)cc1OC (stereo unspecified)	.	.	.	2.82µM*	.	?
CCOC(=O)c1[nH]c(C)c(CCC(=O)Nc2cc(Cl)c(OC)cc2OC)c1C	.	.	.	.	.	-12.5%
O=C(COC(=O)Cc1ccsc1)Nc1ccc(Br)cc1	-3.5%	5.6%	-2.2%	.	.	?
CCn1c(SCC(=O)Nc2ccc3[nH]c(=O)[nH]c3c2)nc2ccccc21	-3.4%	4.0%	-1.0%	.	.	1.8%
COc1ccccc1NC(=O)Nc1c(C)nn(C)c1C	-6.5%	-0.1%	0.6%	5.4%	-0.5%	9.2%
Cc1ccc(Cl)cc1NC(=O)c1oc2ccc(S(=O)(=O)N(C)C3CCCCC3)cc2c1C	.	.	.	.	.	-4.4%
Cc1ccc(-c2nnc(N(C)C(=O)c3cccnc3)s2)cn1	-4.6%	7.0%	1.2%	12.8%	-0.9%	-1.7%
CC(C)CC(=O)Nc1ccc2c(c1)oc1ccccc12	1µM*	19.0%	1µM*	5.62µM*	-1.6%	2.13µM*
CN(C)c1ccc(-c2ccc3ncnc(NCc4ccccc4)c3c2)cc1	.	.	.	-4.7%	-2.2%	.
CCOC(=O)c1ccn(-c2nc(-c3cccc(OC)c3)cc(C(F)(F)F)n2)n1	.	.	.	1.6%	.	-6.2%
COc1ccc(CCNC(=O)C2(c3cccs3)CCOCC2)cc1OC	.	.	.	.	.	-1.0%
O=C(Nc1ccc(S(=O)(=O)N2CCc3ccccc32)cc1)c1ccc2c(c1)OCO2	-11.0%	23.1µM*	6.0%	-30.6%	7.3%	-13.2%
Fc1ccc(NCc2ccccc2-c2nnc(-c3ccccc3Cl)o2)cc1	.	.	.	6.0%	.	6.01µM*
N#Cc1ccccc1NC(=O)CSc1nccn1CCc1ccccc1	?	20.6µM*	?	?	-0.6%	21.3µM*
O=C(Cc1ccccc1)Nc1nnc(SCC(=O)NC2CCCC2)s1	-6.0%	8.7%	2.4%	3.2%	-0.1%	-1.5%
O=C(O)c1ccc(CSc2nnc(-c3ccc(Cl)cc3)o2)cc1	-1.0%	8.5%	-3.6%	.	.	16.9µM*
CCOc1ccccc1NC(=O)c1cc2ccccc2oc1=O	1.12µM*	9.0%	3.16µM*	.	.	-17.2%
Cc1oc2c(C)c3oc(=O)c(CC(=O)N4CCCCC4)c(C)c3cc2c1C	.	.	.	-0.3%	.	-12.3%
Cc1nc(C)c(-c2csc(Nc3ccccn3)n2)s1	0.501µM*	?	0.562µM*	.	.	2.39µM*
CCNC(=O)COC(=O)c1ccc(-c2nc3ccccc3s2)s1	?	?	17.0%	12.6µM*	?	1.35µM*
CCOC(=O)c1c(C)oc2nc(C)nc(Nc3cc(C)ccc3OC)c12	.	.	.	.	.	-0.5%
N#C/C(=N\O)c1nc(-c2ccccc2)cs1	1.4%	0.0%	1.3%	-8.7%	-0.4%	-10.5%
O=C(Nc1ccc2c3c(cccc13)CC2)c1ccc(Br)o1	28.6%	?	18.9%	2.2%	-6.9%	19µM*
CCOc1ccc(-c2nnc(-c3ccco3)o2)cc1OCC	?	?	29.7%	-15.3%	-1.6%	?
SMILES	Rab9 promoter act	ELG1 genotox	NPC1 promoter act	SMN2 splice up	KinaseGlo FLuc	FLuc counter
S=C(Nc1ccc2c(c1)OCCO2)Nc1ccccc1Cl	25.3%	?	19.2%	.	.	15.1µM*
COc1ccc(-n2nc(C(=O)NCC(=O)NCCCN3CCCCCC3)c3ccccc3c2=O)cc1Cl	-3.3%	-2.4%	-6.3%	-58.9%	-1.2%	3.8%
O=[N+]([O-])c1ccc(/C=C/c2ccc3cccc(O)c3n2)cc1	?	?	?	.	.	2.39µM*
C/C(=N/OC(=O)C1CC1c1ccccc1)c1ccccc1 (stereo unspecified)	0.2%	?	-1.4%	-34.9%	-2.3%	19µM*
Cc1ccc(C(=O)CC2(O)C(=O)N(Cc3ccccc3)c3ccccc32)c(C)c1 (stereo unspecified)	.	.	.	-20.6%	.	19µM*
CC(C)=CCC1=C(O)[C@](O)(CC=C(C)C)C(=O)C(C(=O)CC(C)C)=C1O	.	.	.	-11.9%	-0.9%	.
O=C(N/N=C/c1ccc(O)cc1)c1csc2ccccc12	1.4%	1.0%	19.3%	4.1%	-6.5%	15.1µM*
CC(C)C[C@@H](CC(=O)N[C@@H](CCC(=O)O)CC(=O)O)NC(=O)[C@@H]1CCCC[C@H]1NC(=O)C[C@H](CCCN)NC(=O)C[C@H](Cc1ccccc1)NC(=O)[C@@H]1CCCC[C@H]1N	.	.	.	-5.4%	-1.1%	.
CCOCC(=O)Nc1nc2ccccc2s1	?	?	3.16µM*	14.1µM*	-4.6%	23.9µM*
Cc1cc(-n2c(C)cc(C(=O)COc3ccc(F)c(F)c3)c2C)no1	?	8.9%	28.3%	.	.	16.9µM*
COc1ccc(C)cc1NC(=O)c1cc2ccccn2n1	.	.	.	.	.	21.3µM*
Cc1ccc2nc(-c3cc(NC(=O)/C=C/c4ccccc4)ccc3Cl)oc2c1	.	.	.	7.6%	.	?
Cc1cc(Cl)ccc1NC(=O)c1cc2ccccn2n1	.	.	.	.	.	4.78µM*
Cn1c(C(=O)NCc2ccc3c(c2)OCO3)cc2sccc21	1.3%	4.2%	-0.4%	8.3%	1.1%	-17.3%
Cc1sc2ncnc(NCC(O)c3ccccc3)c2c1C (stereo unspecified)	-10.2%	-9.3%	-0.6%	.	.	19µM*
